Measurements as given in PubChem BioAssay (EPA / NIEHS).
Where “and” joins values, the source holds several entries; their conditions need not be identical. Equal entries are not always repeated. Inconclusive results are not listed. Calls of active or inactive are those of the source. The calls were made as follows, unless noted: active = hit-call score of the fitted dose curve at least 0.9, where 1 is the maximum; inconclusive = response in the unintended direction; inactive = score below 0.9.

Assays:
[1] = biological target: Nucleoli Translocation, AR (gene 367) (UniProt P10275); test: UPITT_HCI_U2OS_AR_TIF2_Nucleoli_Antagonist: University of Pittsburgh U2OS Androgen Receptor-Transcriptional Intermediary Factor 2 (AR-TIF2) Antagonism High Content Imaging Assay for Nucleoli Translocation (AID 2283997)
Summary of the method: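 Measured quantity was AR-RFP fluorescence localized to nucleoli in engineered U2OS cells also bearing TIF2-GFP, acquired on automated high-content imagers. Primary testing used 20 uM compound; actives were confirmed in triplicate wells.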

[2] = biological target: Nucleoli Translocation, AR (gene 367) (UniProt P10275); test: UPITT_HCI_U2OS_AR_TIF2_Nucleoli_Agonist: University of Pittsburgh U2OS Androgen Receptor-Transcriptional Intermediary Factor 2 (AR-TIF2) Agonism High Content Imaging Assay for Nucleoli Translocation (AID 2283998)
Summary of the method: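 RFP-AR / GFP-TIF2 cells; cpds diluted in serum-free medium; single-point screen 20 uM final (0.2% DMSO), actives confirmed in triplicate; conc-response 0.195–50 uM final (0.5% DMSO). Readout: nucleolar red fluorescence, positive direction vs DMSO.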

[3] = biological target: Ratio of Nucleoli Translocation and Cytoplasm, AR (gene 367) (UniProt P10275); test: UPITT_HCI_U2OS_AR_TIF2_Nucleoli_Cytoplasm_Ratio_Agonist: University of Pittsburgh U2OS Androgen Receptor-Transcriptional Intermediary Factor 2 (AR-TIF2) Agonism High Content Imaging Assay for Ratio of Nucleoli Translocation and Cytoplasm (AID 2284000);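 also: hits raise the red nucleolar to cytoplasm ratio above vehicle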
Summary of the method: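 Read-out first: nucleolar-to-cytoplasm ratio of red (AR-RFP) signal, quantified by high-content imaging in U2OS cells co-expressing TIF2-GFP. Activity is scored as signal increase over DMSO. Single-point screening used 20 uM final (0.2% DMSO).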

[4] = CCTE_Harrill_HTTr_Apoptosis_DMEM_12hr: (Pilot) CCTE's 12-hour Apoptosis Assessment for the High-Throughput Transcriptomics (HTTr) Platform, in MCF-7 cells cultured in DMEM + 10% fetal bovine serum, Harrill Lab (AID 2283982; active = hit-call score of the fitted dose curve at least 0.9, where 1 is the maximum; inactive = score below 0.9)
Summary of the method: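 MCF-7 cells in DMEM + 10% FBS, exposed 12 h to an eight-point dilution series; caspase-3/7 activation imaged with CellEvent Green. Bidirectional fit versus DMSO.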

[5] = CCTE_Harrill_HTTr_Apoptosis_DMEM_24hr: (Pilot) CCTE's 24-hour Apoptosis Assessment for the High-Throughput Transcriptomics (HTTr) Platform, in MCF-7 cells cultured in DMEM + 10% fetal bovine serum, Harrill Lab (AID 2283983; active = hit-call score of the fitted dose curve at least 0.9, where 1 is the maximum; inactive = score below 0.9)
Summary of the method: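 MCF-7 cells in DMEM + 10% FBS, eight-point dilution series, 24 h exposure. Caspase-3/7 activation imaged by high-content imaging with CellEvent Caspase 3/7 Green. Bidirectional curve fitting against DMSO baseline.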

[6] = CCTE_Harrill_HTTr_Apoptosis_PRF_DMEM_6hr: (Pilot) CCTE's 6-hour Apoptosis Assessment for the High-Throughput Transcriptomics (HTTr) Platform, in MCF-7 cells cultured phenol red-free DMEM + 10% charcoal-stripped fetal bovine serum, Harrill Lab (AID 2283984; active = hit-call score of the fitted dose curve at least 0.9, where 1 is the maximum; inactive = score below 0.9)
Summary of the method: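 MCF-7 cells in phenol red-free DMEM + 10% charcoal-stripped FBS, eight-point dilution series, 6 h exposure. Caspase-3/7 activation imaged by high-content imaging with CellEvent Caspase 3/7 Green; bidirectional fit versus DMSO baseline.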

[7] = CCTE_Harrill_HTTr_Apoptosis_PRF_DMEM_12hr: (Pilot) CCTE's 12-hour Apoptosis Assessment for the High-Throughput Transcriptomics (HTTr) Platform, in MCF-7 cells cultured in phenol red-free DMEM + 10% charcoal-stripped fetal bovine serum, Harrill Lab (AID 2283985; active = hit-call score of the fitted dose curve at least 0.9, where 1 is the maximum; inactive = score below 0.9)
Source text: This is a cell-based assay that evaluates apoptosis using high content imaging to evaluate activation of caspase-3/7 using the CellEvent Caspase 3/7 Green detection reagent in 384-well format.One of seven assay components measured from the CCTE_Harrill_HTTr_Apoptosis assay. This was part of a pilot experiment. This is a cell-based assay that evaluates apoptosis in MCF-7 cells cultured in phenol red-free DMEM + 10% charcoal-stripped fetal bovine serum. High content imaging is used to evaluate activation of caspase-3/7 using the CellEvent Caspase 3/7 Green detection reagent. Measurements are taken at 12 hours after chemical dosing in 384-well format.The assay component endpoint CCTE_Harrill_HTTr_Apoptosis_PRF_DMEM_12hr was analyzed with bidirectional fitting relation to DMSO as the negative control and baseline of activity. Using a type of viability reporter, gain-of-signal activity can be used to evaluate activation of caspase-3/7 using the CellEvent Caspase 3/7 Green detection reagent to understand changes in apoptosis. To generalize the intended target to other relatable targets, this assay endpoint is annotated to cell cycle, where the subfamily is apoptosis.
Chemicals were tested in MCF7 cells in an eight point dilution series with a twelve hour exposure duration.

[8] = CCTE_Harrill_HTTr_Apoptosis_PRF_DMEM_24hr: (Pilot) CCTE's 24-hour Apoptosis Assessment for the High-Throughput Transcriptomics (HTTr) Platform, in MCF-7 cells cultured in phenol red-free DMEM + 10% charcoal-stripped fetal bovine serum, Harrill Lab (AID 2283986; active = hit-call score of the fitted dose curve at least 0.9, where 1 is the maximum; inactive = score below 0.9)
Summary of the method: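 MCF-7 cells in phenol red-free DMEM with 10% charcoal-stripped FBS, exposed 24 h across an eight-point dilution series. Caspase-3/7 activation imaged with CellEvent Green by high content imaging; bidirectional fitting against DMSO.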

[9] = biological target: Ratio of Nucleoli Translocation and Cytoplasm, AR (gene 367) (UniProt P10275); test: UPITT_HCI_U2OS_AR_TIF2_Nucleoli_Cytoplasm_Ratio_Antagonist: University of Pittsburgh U2OS Androgen Receptor-Transcriptional Intermediary Factor 2 (AR-TIF2) Antagonism High Content Imaging Assay for Ratio of Nucleoli Translocation and Cytoplasm (AID 2283999);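 also: antagonists lower the DHT-driven ratio of nucleolar to cytoplasmic red signal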
Summary of the method: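 High-content imaging quantifies the red nucleolar:cytoplasmic fluorescence ratio in U2OS cells with AR-RFP and TIF2-GFP. Final concentrations are 20 uM (screen) or 0.195–50 uM (dose response), analysed against DHT as baseline.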

DIO1 (gene 1733) = test: CCTE_GLTED_hDIO1: CCTE's human Deiodinase 1 (DIO1) Inhibition Assay, Great Lakes Toxicology and Ecology Division (GLTED) Lab (AID 2283987);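 also: isolated human DIO1 enzyme in a cell-free setup rather than cells; enzyme activity read as free iodide liberated from substrate via Sandell-Kolthoff colorimetry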
Summary of the method: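 Steps: human DIO1 enzyme plus test chemical, 3 h incubation; free iodide then quantified in a second Sandell-Kolthoff step by absorbance. DMSO served as negative control and baseline.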

Chain of Nucleoli Translocation, AR (gene 367) (P10275 whole entry, looked up): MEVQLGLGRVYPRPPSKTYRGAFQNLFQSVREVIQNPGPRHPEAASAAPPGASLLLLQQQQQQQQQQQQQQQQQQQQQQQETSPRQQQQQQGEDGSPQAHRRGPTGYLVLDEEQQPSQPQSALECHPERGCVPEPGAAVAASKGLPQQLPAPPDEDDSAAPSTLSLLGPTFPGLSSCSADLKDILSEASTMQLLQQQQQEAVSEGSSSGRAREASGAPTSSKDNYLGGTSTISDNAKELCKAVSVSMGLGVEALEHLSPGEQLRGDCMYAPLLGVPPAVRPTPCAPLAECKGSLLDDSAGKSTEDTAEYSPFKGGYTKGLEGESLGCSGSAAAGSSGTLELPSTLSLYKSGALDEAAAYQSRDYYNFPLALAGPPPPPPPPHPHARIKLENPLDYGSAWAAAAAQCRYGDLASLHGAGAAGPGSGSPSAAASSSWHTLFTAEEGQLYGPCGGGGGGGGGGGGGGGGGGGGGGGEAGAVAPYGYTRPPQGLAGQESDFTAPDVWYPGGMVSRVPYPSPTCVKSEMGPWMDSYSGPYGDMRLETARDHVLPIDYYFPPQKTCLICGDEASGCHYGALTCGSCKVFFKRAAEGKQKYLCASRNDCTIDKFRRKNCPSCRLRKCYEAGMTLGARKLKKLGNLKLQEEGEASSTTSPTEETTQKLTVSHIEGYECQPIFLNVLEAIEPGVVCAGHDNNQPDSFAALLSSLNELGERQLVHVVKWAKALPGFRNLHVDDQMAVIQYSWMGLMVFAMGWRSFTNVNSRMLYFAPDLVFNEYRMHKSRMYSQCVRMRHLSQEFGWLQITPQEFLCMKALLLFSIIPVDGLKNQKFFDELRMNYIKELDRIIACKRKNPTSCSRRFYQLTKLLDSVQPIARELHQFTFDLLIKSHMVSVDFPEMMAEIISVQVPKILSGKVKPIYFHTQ
Chain of Ratio of Nucleoli Translocation and Cytoplasm, AR (gene 367) (P10275 whole entry, looked up): as above

For O=C(O)CCCOc1ccc(Cl)cc1Cl, which outcome [1] is on record?
Its outcome is “inactive”.

What about the outcome [2] of the same compound?
Its outcome is “inactive”.

And the outcome [3]?
The outcome was “inactive”.

Which outcome [1] does the source give for O=[N+]([O-])/N=C1\NCCN1Cc1ccc(Cl)nc1 here?
Its outcome is “inactive”.

What about the outcome [2] of the same compound?
Its outcome is “inactive”.

What about the outcome [3] of the same compound?
The outcome was “inactive”.

With CCCN(CCOc1c(Cl)cc(Cl)cc1Cl)C(=O)n1ccnc1 as the compound, how does the outcome [4] read?
Its outcome is “inactive”.

What about the outcome [5] of the same compound?
Its outcome is “inactive”.

What about the outcome [6] of the same compound?
Its outcome is “inactive”.

And the outcome [7]?
Its outcome is “inactive”.

And the outcome [8]?
Its outcome is “inactive”.

Which AC50 [1] does the source give for Oc1ccc(Cl)cc1Cc1ccccc1 here?
Its AC50 is 19.1 µM (active).

What about the AC50 [2] of the same compound?
The AC50 was 13 µM (active).

What about the AC50 [9] of the same compound?
Its AC50 is 7.42 µM (active).

What does the source list for C[C@H]1[C@H](c2ccc(Cl)cc2)SC(=O)N1C(=O)NC1CCCCC1?
AC50 [1]: 27.4 µM (active); outcome [2]: inactive; outcome [9]: inactive; outcome [3]: inactive

What does the source list for CCOC1Oc2ccc(OS(C)(=O)=O)cc2C1(C)C (stereo unspecified)?
outcome [1]: inactive; outcome [3]: inactive

With N#Cc1c(Cl)c(Cl)c(Cl)c(C#N)c1Cl as the compound, how does the AC50 (DIO1 (gene 1733)) read?
Its AC50 is 30.1 µM (active).

For O=S1OCC2C(CO1)C1(Cl)C(Cl)=C(Cl)C2(Cl)C1(Cl)Cl (stereo unspecified), which AC50 [1] is on record?
Its AC50 is 30.6 µM (active).

What about the outcome [2] of the same compound?
The outcome was “inactive”.

What about the outcome [9] of the same compound?
Its outcome is “inactive”.

Which results are given for O=[N+]([O-])c1c(Cl)c(Cl)c(Cl)c(Cl)c1Cl?
AC50 [1]: 20.6 µM (active); outcome [2]: inactive; outcome [9]: inactive; outcome [3]: inactive

With CCC(C)(NC(=O)c1cc(Cl)c(C)c(Cl)c1)C(=O)CCl (stereo unspecified) as the compound, how does the AC50 (DIO1 (gene 1733)) read?
Its AC50 is 16.1 µM (active).

With COP(=S)(OC)Oc1ccc(SC)c(C)c1 as the compound, how does the AC50 (DIO1 (gene 1733)) read?
Its AC50 is 10.7 µM (active).

Which results are given for O=C(O)C(F)(F)C(F)(F)C(F)(F)C(F)(F)C(F)(F)C(F)(F)C(F)(F)F?
outcome [4]: inactive; outcome [5]: inactive; outcome [6]: inactive; outcome [7]: inactive; outcome [8]: inactive

With CCCN(CCC)c1c([N+](=O)[O-])cc(C(F)(F)F)cc1[N+](=O)[O-] as the compound, how does the outcome [1] read?
The outcome was “inactive”.

What about the outcome [9] of the same compound?
The outcome was “inactive”.

And the outcome [3]?
The outcome was “inactive”.

For Oc1cc(Cl)ccc1Oc1ccc(Cl)cc1Cl, which AC50 (DIO1 (gene 1733)) is on record?
Its AC50 is 60.4 µM (active) [middle of 5 runs].

What does the source list for Cc1[nH]c(=O)n(C(C)(C)C)c(=O)c1Cl?
outcome [1]: inactive; outcome [2]: inactive; outcome [3]: inactive

With CCC(C)(C)C(=O)OC1=C(c2ccc(Cl)cc2Cl)C(=O)OC12CCCCC2 as the compound, how does the AC50 [1] read?
The AC50 was 50 µM (active).

And the outcome [2]?
Its outcome is “inactive”.

And the outcome [9]?
The outcome was “inactive”.

What about the outcome [3] of the same compound?
The outcome was “inactive”.

Which outcome [4] does the source give for O=S(=O)(O)C(F)(F)C(F)(F)C(F)(F)C(F)(F)C(F)(F)C(F)(F)C(F)(F)C(F)(F)F here?
Its outcome is “inactive”.

What about the outcome [5] of the same compound?
The outcome was “inactive”.

And the outcome [6]?
The outcome was “inactive”.

And the outcome [7]?
The outcome was “inactive”.

And the outcome [8]?
The outcome was “inactive”.

What about the AC50 (DIO1 (gene 1733)) of the same compound?
The AC50 was 173 µM (active) and 159 µM (active) and 170 µM (active).

Which outcome [1] does the source give for C#CCN1C(=O)COc2cc(F)c(N3C(=O)C4=C(CCCC4)C3=O)cc21 here?
The outcome was “inactive”.

What about the outcome [2] of the same compound?
Its outcome is “inactive”.

And the outcome [9]?
Its outcome is “inactive”.

What about the outcome [3] of the same compound?
The outcome was “inactive”.
